Experimental data: PubChem BioAssay AID1159580 (chemical genetic matrix, 2015)
The campaign covered roughly 5,500 compounds. About 2,000 (36%) were called active. Another 18% or so got no clear call; they are omitted. Cut-off read from the data, not from the text of the source: active = normalized growth mostly below about 0.91 (no sharp cut-off); inconclusive = no clear call, values can overlap the other calls; inactive = mostly above about 0.92. The list shows a part of the results.

Assay: chemical genetic growth profiling, strain panel (AID 1159580);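 note: tested at 20 µM; growth read once vehicle control cultures reached saturation at 30 °C; 1 = growth at the plate median or of vehicle wells; lower values mean less growth of the strain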
Conditions: S. cerevisiae deletion strains, growth OD

Measured: normalized growth

CCCC[C@@]1(C2CCCC2)Cc2cc(OCC(=O)O)c(Cl)c(Cl)c2C1=O
inactive: locus YAL013W, strain DEP1, active compounds read low 1.02 | locus YAL040C, strain CLN3, active compounds read low 1 | locus YCL061C, strain MRC1 (second series), active compounds read low 1 | locus YDR363W, strain ESC2, active compounds read low 0.989 | locus YER002W, strain NOP16, active compounds read low 1.05 | locus YGR078C, strain PAC10, active compounds read low 1.02 | locus YGR229C, strain SMI1, active compounds read low 1.03 | locus YMR263W, strain SAP30, active compounds read low 1 | locus YNL153C, strain GIM3, active compounds read low 1.01 | locus YNL175C, strain NOP13, active compounds read low 0.986 | locus YNL197C, strain WHI3, active compounds read low 0.959 | locus YNL224C, strain SQS1, active compounds read low 0.989 | locus YOR083W, strain WHI5 (second series), active compounds read low 1 | locus YPL241C, strain CIN2, active compounds read low 1
